PubChem BioAssay (NCATS)
Results filed as inconclusive are left out. Entries that show only a call come without a potency. Values without a mark were called inactive. The source made the active and inactive calls. The call rests on the fitted dose curve; in most records, active means well fitted inhibition curve with a large enough effect; inconclusive means small, poorly fitted or top-dose-only effect; inactive means flat fitted curve, though single readings scatter.

Legend:
[1] = qHTS profiling for inhibitors of Plasmodium falciparum proliferation (AID 504749); further: nearly all actives have a fitted effect of over 60% in size; settings: P. falciparum in erythrocytes, SYBR Green DNA, 72 h
Method in brief: (§1)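 Quantitative HTS: compounds pinned into medium, infected erythrocytes added (0.3% parasitemia, 2.5% hematocrit), 72 h culture at 37 C under 5% CO2. Saponin/Triton lysis with SYBR Green I, overnight RT, then fluorescence read.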

3D7 = experiment: as above; settings: P. falciparum in erythrocytes, SYBR Green DNA, 72 h; series mostly up to 28.7 µM
Method in brief: as §1

7G8 = experiment: as above; settings: P. falciparum in erythrocytes, SYBR Green DNA, 72 h; series mostly up to 28.7 µM
Method in brief: as §1

AA1029 = experiment: as above; settings: P. falciparum in erythrocytes, SYBR Green DNA, 72 h; series mostly up to 28.7 µM
Method in brief: as §1

AS120 = experiment: as above; settings: P. falciparum in erythrocytes, SYBR Green DNA, 72 h; series mostly up to 28.7 µM
Method in brief: as §1

ATS189 = experiment: as above; settings: P. falciparum in erythrocytes, SYBR Green DNA, 72 h; series mostly up to 28.7 µM
Method in brief: as §1

ATS95 = experiment: as above; settings: P. falciparum in erythrocytes, SYBR Green DNA, 72 h; series mostly up to 28.7 µM
Method in brief: as §1

C2A = experiment: as above; settings: P. falciparum in erythrocytes, SYBR Green DNA, 72 h; series mostly up to 28.7 µM
Method in brief: as §1

CP185 = experiment: as above; settings: P. falciparum in erythrocytes, SYBR Green DNA, 72 h; series mostly up to 28.7 µM
Method in brief: as §1

CP191 = experiment: as above; settings: P. falciparum in erythrocytes, SYBR Green DNA, 72 h; series mostly up to 28.7 µM
Method in brief: as §1

CP192 = experiment: as above; settings: P. falciparum in erythrocytes, SYBR Green DNA, 72 h; series mostly up to 28.7 µM
Method in brief: as §1

CP194 = experiment: as above; settings: P. falciparum in erythrocytes, SYBR Green DNA, 72 h; series mostly up to 28.7 µM
Method in brief: as §1

CP201 = experiment: as above; settings: P. falciparum in erythrocytes, SYBR Green DNA, 72 h; series mostly up to 28.7 µM
Method in brief: as §1

CP203 = experiment: as above; settings: P. falciparum in erythrocytes, SYBR Green DNA, 72 h; series mostly up to 28.7 µM
Method in brief: as §1

CP211 = experiment: as above; settings: P. falciparum in erythrocytes, SYBR Green DNA, 72 h; series mostly up to 28.7 µM
Method in brief: as §1

CP215 = experiment: as above; settings: P. falciparum in erythrocytes, SYBR Green DNA, 72 h; series mostly up to 28.7 µM
Method in brief: as §1

CP217 = experiment: as above; settings: P. falciparum in erythrocytes, SYBR Green DNA, 72 h; series mostly up to 28.7 µM
Method in brief: as §1

[2] = at 28.7 µM (top of the series), parasite line A
[3] = at 28.7 µM (top of the series), parasite line B
Potency means the concentration at half of the fitted maximal effect.

CC(=O)Oc1ccc(C)cc1
activity, negative = inhibition [1, 2]: 9.31% | activity, negative = inhibition [1, 3]: 10.5% | Potency (3D7): inactive | Potency (7G8): inactive | Potency (AA1029): inactive | Potency (AS120): inactive | Potency (ATS189): inactive | Potency (ATS95): inactive | Potency (C2A): inactive | Potency (CP185): inactive | Potency (CP191): inactive | Potency (CP192): inactive | Potency (CP194): inactive | Potency (CP201): inactive | Potency (CP203): inactive | Potency (CP211): inactive | Potency (CP215): inactive | Potency (CP217): inactive

COc1cc(NS(=O)(=O)c2ccc(N)cc2)ncn1
activity, negative = inhibition ([1]; at 12.8 µM (top of the series), parasite line A): 3.14% | activity, negative = inhibition ([1]; at 12.8 µM (top of the series), parasite line B): 1.14% | Potency (3D7): inactive | Potency (7G8): inactive | Potency (AA1029): inactive | Potency (AS120): inactive | Potency (ATS189): inactive | Potency (ATS95): inactive | Potency (C2A): inactive | Potency (CP185): inactive | Potency (CP191): inactive | Potency (CP192): inactive | Potency (CP194): inactive | Potency (CP201): inactive | Potency (CP203): inactive | Potency (CP211): inactive | Potency (CP215): inactive | Potency (CP217): inactive

COP(=O)(OC)OC(c1ccc(Cl)cc1)P(=O)(OC)OC (stereo unspecified)
activity, negative = inhibition [1, 2]: 10.6% | activity, negative = inhibition [1, 3]: -3.59% | Potency (3D7): inactive | Potency (7G8): inactive | Potency (AA1029): inactive | Potency (AS120): inactive | Potency (ATS189): inactive | Potency (ATS95): inactive | Potency (C2A): inactive | Potency (CP185): inactive | Potency (CP191): inactive | Potency (CP192): inactive | Potency (CP194): inactive | Potency (CP201): inactive | Potency (CP203): inactive | Potency (CP211): inactive | Potency (CP215): inactive | Potency (CP217): inactive

CCN(CC)CCNc1ccc(CO)c2sc3ccccc3c(=O)c12
Potency ([1]; parasite line A): 1780 nM (active) | Potency ([1]; parasite line B): 3550 nM (active) | Potency (3D7): 2000 nM (active) | Potency (7G8): 2000 nM (active) | Potency (AA1029): 2240 nM (active) | Potency (AS120): 1000 nM (active) | Potency (ATS189): 794 nM (active) | Potency (ATS95): 2000 nM (active) | Potency (C2A): 794 nM (active) | Potency (CP185): 1000 nM (active) | Potency (CP191): 355 nM (active) | Potency (CP192): 1690 nM (active) | Potency (CP194): 3380 nM (active) | Potency (CP201): 7570 nM (active) | Potency (CP203): 4260 nM (active) | Potency (CP211): 4260 nM (active) | Potency (CP215): 4260 nM (active) | Potency (CP217): 2820 nM (active)

CCCCCCCCOc1ccc(C(=O)c2ccccc2)c(O)c1
activity, negative = inhibition [1, 2]: 16.4% | activity, negative = inhibition [1, 3]: 14.5% | Potency (3D7): inactive | Potency (7G8): inactive | Potency (AA1029): inactive | Potency (AS120): inactive | Potency (ATS189): inactive | Potency (ATS95): inactive | Potency (C2A): inactive | Potency (CP185): inactive | Potency (CP191): inactive | Potency (CP192): inactive | Potency (CP194): inactive | Potency (CP201): inactive | Potency (CP203): inactive | Potency (CP211): inactive | Potency (CP215): inactive | Potency (CP217): inactive

Cc1c[nH]c2ccccc12
activity, negative = inhibition [1, 2]: -2.76% | activity, negative = inhibition [1, 3]: 2.47% | Potency (3D7): inactive | Potency (7G8): inactive | Potency (AA1029): inactive | Potency (AS120): inactive | Potency (ATS189): inactive | Potency (ATS95): inactive | Potency (C2A): inactive | Potency (CP185): inactive | Potency (CP191): inactive | Potency (CP192): inactive | Potency (CP194): inactive | Potency (CP201): inactive | Potency (CP203): inactive | Potency (CP211): inactive | Potency (CP215): inactive | Potency (CP217): inactive

CCOC(=O)[C@H](CCc1ccccc1)N[C@@H](C)C(=O)N1[C@H](C(=O)O)C[C@H]2CCCC[C@@H]21
activity, negative = inhibition [1, 2]: 8.44% | activity, negative = inhibition [1, 3]: 4.83% | Potency (3D7): inactive | Potency (7G8): inactive | Potency (AA1029): inactive | Potency (AS120): inactive | Potency (ATS189): inactive | Potency (ATS95): inactive | Potency (C2A): inactive | Potency (CP185): inactive | Potency (CP191): inactive | Potency (CP192): inactive | Potency (CP194): inactive | Potency (CP201): inactive | Potency (CP203): inactive | Potency (CP211): inactive | Potency (CP215): inactive | Potency (CP217): inactive
